The values below come from PubChem BioAssay (NCI).

Compounds without any hit were thinned out: in the full panel of roughly 83,000, 20% have a hit.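 Each cell line was grown in a 96-well plate and treated with one concentration of compound for 48 hours. Values below 10 were considered active.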 A number with no mark means an inactive call. The source made the active and inactive calls.

Among the test systems are NCI-H23 lung; NCI-H226 lung; NCI-H322M lung; HOP-62 NSCLC; NCI-H460 lung; HOP-92 NSCLC; NCI-H522 lung; A549/ATCC NSCLC; 786-0 renal; COLO 205 colon; DU-145 prostate; K-562 leukemia; MALME-3M melanoma; MDA-MB-231 breast; RXF 393 renal; SF-268 CNS; SF-295 CNS; SF-539 CNS; UACC-257 melanoma; M14 melanoma.
What all share (assay): NCI-60 one-dose screen, 48 h (100 = growth as untreated, 0 = no growth, -100 = all killed)
What all share (conditions): 10 µM unless noted

As for `CC1(C)CCC[C@]23C(=O)O[C@](O)(C(=O)C4=C[C@@](C)(/C=C/CCCc5ccc6ccc7cccc8ccc5c6c78)CC[C@@]42O)[C@@H]13`, the growth is -60.6% (active) with NCI-H23 lung; -69.5% (active) with NCI-H226 lung; -98.6% (active) in the assay with NCI-H322M lung; -66.1% (active) with HOP-62 NSCLC; -74.5% (active) with NCI-H460 lung; -83.9% (active) in the assay with HOP-92 NSCLC. Further, the growth is -62.6% (active) in the assay with NCI-H522 lung; -70.5% (active) with A549/ATCC NSCLC; -79.3% (active) in the assay on 786-0 renal; -72.4% (active) in the assay with COLO 205 colon; -85.7% (active) in the assay with DU-145 prostate; 5.77% (active) in the assay with K-562 leukemia. Moreover, the growth is -93.6% (active) with MALME-3M melanoma; -69.9% (active) in the assay with MDA-MB-231 breast; -86.2% (active) in the assay with RXF 393 renal; -45.3% (active) with SF-268 CNS; -76.7% (active) in the assay on SF-295 CNS; -96.6% (active) in the assay on SF-539 CNS. Further, the growth with UACC-257 melanoma was -68.7% (active); in the assay on M14 melanoma, -62% (active).
For `C=C1/C(=C\C=C2/CCC[C@]3(C)[C@@H]([C@H](C)CCCC(C)(C)O)CC[C@@H]23)C[C@@H](OC(=O)CBr)C[C@@H]1O`, the growth with NCI-H23 lung is 37.7%; in the assay on NCI-H226 lung, 45.2%; in the assay with NCI-H322M lung it was 94%; in the assay on HOP-62 NSCLC, 83.8%; in the assay on NCI-H460 lung, 92.1%; in the assay with HOP-92 NSCLC, -67.5% (active). For the same compound, the growth in the assay with NCI-H522 lung is -68.8% (active); with A549/ATCC NSCLC it was 66%; in the assay with 786-0 renal, 6.95% (active); with COLO 205 colon, 19.4%; in the assay with DU-145 prostate, 92.7%; in the assay on K-562 leukemia, 30.8%. The growth with MALME-3M melanoma was -67.3% (active); in the assay with MDA-MB-231 breast, 20.5%; in the assay with RXF 393 renal, 93.3%; in the assay on SF-268 CNS it was 18%; in the assay with SF-295 CNS, 94.6%; with SF-539 CNS it was -43.1% (active). For the same compound, the growth is 99.3% in the assay with UACC-257 melanoma and 84.4% with M14 melanoma.
With `Cc1cc2c(c(C)n1)CN(C(=O)Nc1nc(-c3cncs3)ccc1N)C2`, the growth in the assay with NCI-H23 lung was 104%; in the assay with NCI-H226 lung, 107%; in the assay on NCI-H322M lung it was 97.8%; in the assay on HOP-62 NSCLC, 99.6%; in the assay on NCI-H460 lung, 106%; in the assay on HOP-92 NSCLC, 90.1%. Further, the growth in the assay with NCI-H522 lung is 87.5%; in the assay on A549/ATCC NSCLC it was 111%; in the assay on 786-0 renal it was 102%; in the assay on COLO 205 colon, 110%; with DU-145 prostate, 107%; in the assay on K-562 leukemia, 101%. The growth is 96.7% with MALME-3M melanoma; 113% in the assay on MDA-MB-231 breast; 111% in the assay with RXF 393 renal; 101% in the assay on SF-268 CNS; 99.5% in the assay with SF-295 CNS; 86.5% in the assay with SF-539 CNS. Also, the values for the growth with UACC-257 melanoma and with M14 melanoma were 103% and 104%, respectively.
As for `CN1CCN(Cc2ccc(NC(=O)c3cncc(C#Cc4cnc(N)c5ncccc45)c3)cc2Cl)CC1`, the growth with NCI-H23 lung is 57.3%; in the assay on NCI-H226 lung, 56.5%; in the assay on NCI-H322M lung, 116%; in the assay with HOP-62 NSCLC, 89.8%; with NCI-H460 lung it was 3.07% (active); in the assay on HOP-92 NSCLC it was 75.6%. Moreover, the growth with NCI-H522 lung is 85.2%; with A549/ATCC NSCLC it was 74.7%; with 786-0 renal, -78.2% (active); in the assay with COLO 205 colon, 70.3%; in the assay on DU-145 prostate, 77.1%; in the assay on K-562 leukemia, -28.9% (active). Besides, the growth was 54.2% in the assay with MALME-3M melanoma; 16.2% in the assay with MDA-MB-231 breast; 21.8% in the assay with RXF 393 renal; 98.7% in the assay on SF-268 CNS; 101% in the assay on SF-295 CNS; 83.1% in the assay with SF-539 CNS. Moreover, the growth was 89.7% in the assay on UACC-257 melanoma and 84.4% with M14 melanoma.
Take `COc1ccc(-c2nc3cc(C(=O)NC4CCCCC4)ccc3n2C2CCCCC2)cc1`: the growth is 92.5% with NCI-H23 lung; 115% in the assay with NCI-H226 lung; 85.8% in the assay on NCI-H322M lung; 101% in the assay with HOP-62 NSCLC; 86.2% in the assay with NCI-H460 lung; 121% with HOP-92 NSCLC. Also, the growth in the assay with NCI-H522 lung was 73.5%; with A549/ATCC NSCLC it was 89.4%; in the assay on 786-0 renal, 88.3%; with COLO 205 colon, 73.6%; in the assay with DU-145 prostate, 99.7%; with K-562 leukemia it was 49.5%. Further, the growth is 95.8% in the assay on MALME-3M melanoma; 101% in the assay on MDA-MB-231 breast; 100% in the assay on RXF 393 renal; 91.7% with SF-268 CNS; 78.3% with SF-295 CNS; 88% in the assay on SF-539 CNS. The growth in the assay with UACC-257 melanoma is 104%; with M14 melanoma, 88.7%.
Turning to `C#Cc1cccc(Nc2ncnc3ccc(-c4cnc(Cl)c(NS(C)(=O)=O)c4)cc23)c1`, the growth with NCI-H23 lung is -5.52% (active); in the assay on NCI-H226 lung, 2.26% (active); in the assay on NCI-H322M lung it was -42.3% (active); in the assay with HOP-62 NSCLC, 3.57% (active); in the assay with NCI-H460 lung, 6.42% (active); with HOP-92 NSCLC, -17.1% (active). The growth is -22.8% (active) in the assay with NCI-H522 lung; -28.5% (active) in the assay on A549/ATCC NSCLC; -14.6% (active) in the assay on 786-0 renal; -69.2% (active) with COLO 205 colon; 2.5% (active) with DU-145 prostate; 11.2% in the assay on K-562 leukemia. Moreover, the growth in the assay on MALME-3M melanoma was -35.5% (active); in the assay with MDA-MB-231 breast it was -6.68% (active); in the assay with RXF 393 renal it was -54.9% (active); with SF-268 CNS, -30.1% (active); in the assay with SF-295 CNS, -31.9% (active); in the assay with SF-539 CNS, -38.4% (active). Also, the growth with UACC-257 melanoma was -9.67% (active); in the assay on M14 melanoma it was -26.7% (active).
Turning to `O=C(/C=C\c1ccc(O)c(O)c1)c1ccccc1O`, the growth with NCI-H23 lung is 86.5%; with NCI-H226 lung it was 71.4%; in the assay on NCI-H322M lung it was 79.7%; in the assay with HOP-62 NSCLC, 98.7%; with NCI-H460 lung it was 61.5%; in the assay on HOP-92 NSCLC, 55.6%. Moreover, the growth with NCI-H522 lung was -61.3% (active); in the assay with A549/ATCC NSCLC, 55.7%; in the assay with 786-0 renal, 100%; in the assay with COLO 205 colon it was 80.6%; in the assay with DU-145 prostate, 94.4%; in the assay with K-562 leukemia it was 73.4%. Also, the growth in the assay on MALME-3M melanoma was 97.4%; in the assay on MDA-MB-231 breast, 69.3%; in the assay on RXF 393 renal, 42.8%; in the assay on SF-268 CNS it was 69.5%; in the assay with SF-295 CNS, 99.7%; with SF-539 CNS it was 59.3%. The growth with UACC-257 melanoma was 86.1%; in the assay with M14 melanoma, 93.5%.
Consider `Cc1[nH]c(C(=O)Nc2ccc(C(N)=O)cc2OC(C)C)c(Cl)c1Cl`, for which the growth in the assay with NCI-H23 lung was 97.6%; with NCI-H226 lung, 107%; with NCI-H322M lung, 100%; in the assay with HOP-62 NSCLC it was 92.7%; in the assay with NCI-H460 lung, 85.1%; in the assay on HOP-92 NSCLC it was 73.3%. The growth in the assay on NCI-H522 lung was 91.7%; with A549/ATCC NSCLC, 100%; in the assay on 786-0 renal, 102%; in the assay on COLO 205 colon it was 115%; in the assay with DU-145 prostate, 101%; in the assay on K-562 leukemia, 79.9%. Besides, the growth is 101% in the assay on MALME-3M melanoma; 91.4% in the assay on MDA-MB-231 breast; 133% in the assay with RXF 393 renal; 97.5% in the assay with SF-268 CNS; 104% with SF-295 CNS; 92.8% with SF-539 CNS. Also, the growth with UACC-257 melanoma was 106%; with M14 melanoma, 108%.
